Measured values from PubChem BioAssay (NCI).
This is part of a sample that, as a whole, favours compounds with a hit. Of some 83,000 tested, about 20% had one in any assay.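 96-well plates, one dose, 48 hours. Percent growth reported; active if below 10.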 The source made the active and inactive calls.

tested on: ACHN renal; experiment: NCI-60 one-dose screen, 48 h (100 = growth as untreated, 0 = no growth, -100 = all killed); conditions: 10 µM unless noted

| Structure (SMILES) | growth |
| --- | --- |
| C(=C\c1cn(-c2ccccc2)nc1-c1ccccc1)/c1nnc(-c2c[nH]c3ccccc23)o1 | 40% (inactive) |
| Nc1c(C(=O)Nc2ccccn2)sc2nc3c(cc12)C(=O)CCC3 | 59.5% (inactive) |
| C=C1C(=O)O[C@H]2[C@H]1CC/C(COC(=O)CCCCCCC(=O)OC/C1=C/CC[C@@]3(C)O[C@H]3[C@H]3OC(=O)C(=C)[C@@H]3CC1)=C\CC[C@@]1(C)O[C@@H]21 | -38.6% (active) |
| O=C(Nc1ccc2ncnc(Nc3ccc(F)c(Cl)c3)c2c1)c1ccccc1 | 37% (inactive) |
| O=C(NC[C@H](O)CN1CCc2ccccc2C1)c1cc(NC2COC2)ncn1 | 95.9% (inactive) |

tested on: A498 renal; experiment: as above; conditions: 10 µM unless noted

| Structure (SMILES) | growth |
| --- | --- |
| COC(=O)c1nc(-c2ccccc2)oc1S(=O)(=O)n1nc(-c2ccccc2)cc1N | 108% (inactive) |
| COc1ccc(C(=O)c2cc(OC)c(C)c(OC)c2)cc1OC(=O)CCl | 78.5% (inactive) |
| CC(=O)c1cnc(-c2ccccc2)nc1CBr | 82% (inactive) |
| O=C1CC23OC4ON=C(Br)C4C2C(O)c2ccccc2N13 (stereo not drawn) | 118% (inactive) |
| COc1ccc(C(=S)c2cc(OC)c(OC)c(OC)c2)cc1OC(=O)CCl | 16% (inactive) |
| COc1ccc2oc(=O)cc(-c3c(C#N)c(N)n4nc(N)c(C#N)c4c3C#N)c2c1 | 113% (inactive) |
| O=C(Nc1cc(Br)ccn1)c1cc2cc(Nc3nc(-c4ccccc4)nc4ccccc34)ccc2oc1=O | 112% (inactive) |
| CC1CCCN(CCCCCOc2ccc3oc4ccc(Cl)cc4c(=O)c3c2)C1 (stereo not drawn) | 76.3% (inactive) |
| COc1cc(C2=NNC(c3ccc(N(C)C)cc3)C2)cc(OC)c1OC (stereo not drawn) | -8.21% (active) |
| Cn1c2ccccc2c2c(OC(=O)c3ccccc3)c3c(nc21)-c1ccccc1C3 | 119% (inactive) |
| COc1cc(C(C)c2ccc3c(ccn3C)c2)cc(OC)c1OC (stereo not drawn) | 8.95% (active) |
| CC(=O)OCC1SC(OC(C)=O)C(NC(=O)/C=C/CCl)C(OC(C)=O)C1OC(C)=O (stereo not drawn) | 96.3% (inactive) |
| C[C@H]1[C@H](C)CC[C@]2(C(=O)OCCCC[P+](c3ccccc3)(c3ccccc3)c3ccccc3)CC[C@]3(C)C(=CC[C@@H]4[C@@]5(C)CC[C@H](OC(=O)C(Cl)Cl)C(C)(C)[C@@H]5CC[C@]43C)[C@H]12 | -82% (active) |
| O=C1C(=O)c2c(nc3ccc(C(F)(F)F)cn23)-c2ccccc21 | -92.9% (active) |
| COc1ccc2[nH]c(-c3ccccc3)c(C=C(C#N)C#N)c2c1 | 21% (inactive) |
| NC(=N\N=C\c1ccccc1O)/C(N)=N/N=C/c1ccccc1O | 79% (inactive) |
| Cc1ccc(-c2nc(C#N)c(S(=O)(=O)N(C)CCO)o2)cc1 | 114% (inactive) |
| CC[C@H](Nc1ncnc2nc[nH]c12)c1nc2cccc(CC(=O)c3ccc(C(=O)NO)cc3)c2c(=O)n1-c1ccccc1 | 74% (inactive) |
| NC(=O)c1ccc2nc3c(n2c1)C(=O)C(=O)c1ccccc1-3 | -58.6% (active) |
| COc1cccc(C(=O)OCCn2nc3c4c(cccc42)C(=O)c2ccccc2-3)c1O | 81.7% (inactive) |
| COc1ccc(C(C)c2cc(OC)c(OC)c(OC)c2)cc1 (stereo not drawn) | 15.7% (inactive) |
| C#C[C@@]1(O)[C@@H](CO)O[C@@H](n2ccc3c(N)ncnc32)[C@@H]1O | -53.2% (active) |
| COc1cc(NC(=O)COc2cc(C)nc3ccc(OC)cc23)cc(OC)c1 | 63.7% (inactive) |
| CN1CCN(C(=O)[C@@]2(C)CC[C@]3(C)CC[C@]4(C)C(=CC[C@@H]5[C@@]6(C)CC[C@H](OC(=O)c7cccnc7)C(C)(C)[C@@H]6CC[C@]54C)[C@@H]3C2)CC1 | 92.1% (inactive) |
| NS(=O)(=O)c1ccc(N2Cc3cc(Cl)ccc3OC3=C2C(=O)N(CC2CCCCC2)C3=O)cc1 | -72.2% (active) |
| CCCCc1nc(Cl)c(C2CC(c3ccc(Cl)cc3)=NN2c2cc(Cl)cc(Cl)c2)[nH]1 (stereo not drawn) | 84% (inactive) |
| C[C@H]1[C@H](C)CC[C@]2(C(=O)OCCOCCOCC[P+](c3ccccc3)(c3ccccc3)c3ccccc3)CC[C@]3(C)C(=CC[C@@H]4[C@@]5(C)CC[C@H](OC(=O)C(Cl)Cl)C(C)(C)[C@@H]5CC[C@]43C)[C@H]12 | 6.28% (active) |
| C=C(C)[C@@H]1CC[C@]2(C(=O)N3CCN(C)CC3)CC[C@]3(C)[C@H](CC[C@@H]4[C@@]5(C)C/C(=C/c6ccco6)C(=O)C(C)(C)[C@@H]5CC[C@]43C)[C@@H]12 | 97.5% (inactive) |
